Compound activity (PubChem)
Shn3 inh set2 – reduction of Shn3 3'UTR firefly luciferase signal, primary screen, Schnurri-3 inhibitor project, cell-based, Clone20 osteoblasts, set 2; Clone20 osteoblast Shn3 3'UTR firefly luciferase, 24 h; inhibition, % at 12.5 µM; 360,000 compounds, 0.52% hits; AID 588674, 2011;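 active = mean inhibition of at least 75% with every replicate also reaching 75%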
CF NFkB block – inhibitors of PAF-induced NF-kB signaling, primary screen, cell-based, GFP fluorescence, uHTS; KKLEB NF-kB-GFP reporter, GFP fluorescence overnight; inhibition, % at 5 µM; 360,000 compounds, 0.86% hits; AID 588850, 2011;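 active = at least 50% inhibition at 5 µM, scaled per plate between neutral and stimulator controls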;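 also: PAF is a Pseudomonas aeruginosa culture filtrate used as stimulus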
HIF-2a inh – HIF-2a reporter inhibitors, primary screen, luminescence, 786-0 RCC cells | 786-0 RCC cells HIF-2a reporter, luciferase luminescence, overnight | inhibition, % at 18.8 µM | 360,000 compounds, 0.72% hits | AID 624352, 2012;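 active = inhibition of the luminescence signal of 40% or more relative to plate controls, in a single-dose primary screen at 18.75 µM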
KKLEB cytotox – cytotoxicity in KKLEB CF airway cells, primary screen, cytotoxicity control for CF NF-kB inhibitor project, cell-based, uHTS, fluorescence assay plates | KKLEB CF airway cells viability, ATPlite luminescence, overnight; active compounds read low; cells stimulated with P. aeruginosa culture filtrate | activity change (cytotoxicity), % at 5 µM | 360,000 compounds, 0.36% hits | AID 602141, 2011;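 active = corrected activity change at or below -50% at 5 µM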
Peg3 prom inh – Peg3 promoter-driven luciferase inhibitors, primary screen, cell-based, HeLa, luciferase luminescence; inhibition, % at 20 µM; 360,000 compounds, 1.7% hits; HeLa PEG-Prom luciferase reporter, overnight;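 active = inhibition of at least 50% at 20 µM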
MITF TRPM1 inh – inhibitors of MITF-dependent TRPM1 promoter reporter, primary screen, cell-based, SK-MEL-5, single point, luciferase. SK-MEL-5 TRPM1 promoter luciferase, 24 h. inhibition, % at 12.5 µM. 330,000 compounds, 0.83% hits. AID 488899, 2010;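 active = mean inhibition across replicates of 60% or more, whatever share of single replicates reaches that level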
Numbers stand for hits; . = inactive; / = not tested or not shown. Hits are enriched below; roughly 2.8% of the tested compounds scored in any of these assays.

SMILES	Shn3 inh set2	CF NFkB block	HIF-2a inh	KKLEB cytotox	Peg3 prom inh	MITF TRPM1 inh
O=C(NC1CCCC1)C(c1ccc(Cl)cc1)N(Cc1ccc(F)cc1)C(=O)CCl (stereo not given)	.	.	.	.	.	.
CCC(C)c1ccc(C(C)NC(=S)NCc2ccc(F)cc2)cc1 (stereo not given)	.	.	.	.	51	.
COc1coc(C(O)CN)cc1=O (stereo not given)	.	.	.	.	.	.
COc1cc(CNCCCN2CCOCC2)ccc1OCC(=O)Nc1cccc(C(F)(F)F)c1	.	.	.	.	.	.
CC(C)N=c1cc2n(-c3ccc(Cl)cc3)c3ccccc3nc-2cc1Nc1ccc(Cl)cc1	.	92	.	.	101	74
CCOC(=O)CCc1c(C)nc2ncnn2c1C	.	.	.	.	.	.
CCN(CC)CCNC(=O)c1nn(-c2ccc(Cl)cc2)c2c1CCc1cc(OC)ccc1-2	.	.	.	.	94.2	.
CC1CCCCC12NC(=O)N(CC(=O)N1CCc3ccccc3C1)C2=O (stereo not given)	.	.	.	.	.	.
NC(N)=N/N=C/c1ccc(Cl)c(Cl)c1	.	.	.	.	99.5	/
NC(c1csc(Nc2nncc3ccccc23)n1)c1ccccc1Cl (stereo not given)	.	.	.	.	.	/
CC(C)(C)CN1CCC(Oc2cccc(C(=O)NCCCOc3cccnc3)c2)CC1	.	.	.	.	.	.
NC(=O)C1=C(N=C2CCCCC2)CCCC1	.	.	.	.	.	.
CC(=O)OCCCNc1cc(Sc2ccc(C)cc2)c2nonc2c1[N+](=O)[O-]	95	.	.	.	.	.
COc1ccc(C(=O)N/C(=C/c2cccnc2)C(=O)Nc2cccc(C(C)=O)c2)cc1OC	.	.	.	.	.	.
O=C(NCCO)C(=O)Nc1cc2c3c(c1)CC(=O)N3CCC2	.	.	.	.	.	.
CN(C)c1nc2ncn(Cc3ccccc3)c2c(=O)[nH]1	.	.	.	.	.	.
O=C(N(c1ccccc1)c1ccccc1)N(c1ccccc1)c1ccccc1	.	.	.	.	.	/
O=C(NC12CC3CC(CC(C3)C1)C2)c1ccc(Br)o1	.	.	.	.	.	.
Cc1ccc(-c2nn(-c3ccccc3)cc2CN(Cc2ccccc2)C(=O)c2ccco2)o1	.	.	.	.	65	.
CCOc1ccc(Br)cc1C1=CC(=O)C[C@H](c2ccc(OC)cc2)C1	94	.	.	.	.	.
CCN1CC(C)(C)N(C(=O)c2ccccc2)CC1(C)C	.	.	.	.	.	.
Cc1ccc(C)c(NC(=O)C(Sc2ncnc3ccccc23)c2ccccc2)c1 (stereo not given)	.	.	.	.	58.5	.
COC1CCCN(Cc2cn(C)nc2-c2ccc(Oc3ccccc3)cc2)C1 (stereo not given)	.	.	.	.	.	.
O=C(c1ccc([N+](=O)[O-])o1)N1CCN(c2nc3c(F)cc(F)cc3s2)CC1	.	.	.	.	.	79.3
Cc1cc(N2C(=O)C=CC2=O)c([N+](=O)[O-])cc1C	89	66	51	.	105	.
SMILES	Shn3 inh set2	CF NFkB block	HIF-2a inh	KKLEB cytotox	Peg3 prom inh	MITF TRPM1 inh
Cc1ccc(-c2nc3cccnc3o2)cc1NC(=O)COc1ccc(C(C)(C)C)cc1	95	.	.	.	58	.
COc1ccccc1-n1cc([C@@H]2C[C@H]3CN(c4ccccc4)C(=O)[C@]34CCCN24)cn1	97	86	.	-56	98	.
Cc1ccc(C(OCC(O)CNCc2ccc(F)cc2)c2ccccc2)cc1 (stereo not given)	.	.	.	.	100.0	.
CSc1nc(N)nc2c1ncn2CC(=O)N1CCN(Cc2c(C)cc(C)cc2C)CC1	89	.	.	.	.	.
Cc1ccc(-c2ccc(/C=C3\C(=O)ON=C3c3ccccc3)o2)c([N+](=O)[O-])c1	91	52	95	.	97	.
O=C(NCCNC(=O)c1ccc(Br)o1)c1cccnc1	.	.	.	.	.	.
CN(C)CCCNC(=S)NCC(c1ccc(Cl)cc1Cl)c1c[nH]c2ccccc12 (stereo not given)	.	.	.	.	103	.
COc1ccc(CCNCc2ccc(-c3ccccc3)cc2)cc1OC	.	.	.	.	86.7	.
Cc1ccc(C(CNS(=O)(=O)c2ccccc2)N2CCN(C)CC2)cc1 (stereo not given)	.	.	.	.	.	.
Cc1ccc(Cl)c2c1NC(=O)C2=O	.	.	.	.	.	.
CCOc1ccccc1NC(=O)C(=O)N/N=C/c1cc(Br)ccc1O	90.8	.	.	.	52.6	.
COC(=O)c1ccccc1NC(=O)c1cn(-c2ccc(C)c(C)c2)c(=O)c2ccccc12	.	.	.	.	52	.
C[C@@H]1CN([C@H](C)CO)C(=O)c2cccc(NC(=O)NC3CCCCC3)c2O[C@@H]1CN(C)C(=O)Nc1ccc(C(F)(F)F)cc1	.	.	.	.	87.7	.
O=[N+]([O-])c1cccc(S(=O)(=O)Nc2nc3ccccc3nc2Nc2cccc(S(=O)(=O)N3CCCCC3)c2)c1	.	61	56	-55	.	.
c1ccc(CCNCCCOc2cccc3ccccc23)cc1	.	.	.	.	50	.
CCCSc1cc(N2CCN(C)CC2)nc(-c2ccc(OC)cc2)n1	.	.	.	.	55	.
CCOC(=O)C(Oc1ccc2c(-c3ccc(OC)cc3)cc(=O)oc2c1C)c1ccccc1 (stereo not given)	.	.	.	.	.	.
CN(c1ccccc1)S(=O)(=O)c1ccc(NC(=O)c2ccccc2)cc1	.	.	.	.	.	.
Oc1cccc(C(O)CNCc2ccc(OCc3ccc(Cl)cc3Cl)cc2)c1 (stereo not given)	.	.	.	.	93	.
CCCCn1c(=N)n(CC(O)COc2cccc(C)c2)c2ccccc21 (stereo not given)	.	.	.	.	70	.
CCOC(=O)N1CCN(S(=O)(=O)c2ccc(C(=O)NNc3nc4c(C)cccc4s3)cc2)CC1	.	.	.	.	.	.
COc1cc(C)c2sc3ccccc3c(=O)c2c1NCCN(C)C	.	.	.	.	100	/
CCN(CC)c1ccc2c(Cl)c(Br)c(=O)oc2c1	98.3	.	87.8	.	104.5	.
O=C1/C(=C\c2ccccc2)CN(C(=O)CCN2CCCCC2)C/C1=C/c1ccccc1	93.8	90.9	89.6	-53.6	97.0	109.4
COc1cccc(CNS(=O)(=O)c2cc3c4c(c2)CCN4C(=O)CC3)c1	.	.	.	.	.	.
CCN1/C(=C/c2ccc3ccccc3[n+]2CC)C=Cc2ccccc21	91.1	.	66.2	.	86.5	101.6
